Experimental findings from PubChem BioAssay (EPA / NIEHS) are described below.

Calls of active or inactive are those of the source. The calls were made as follows: active = hit-call score of the fitted dose curve at least 0.9, where 1 is the maximum; inactive = score below 0.9.

Common to all, as to conditions: mRNA level, 48 h; actives raise or lower the signal
Read-out in assay [1]: Cyclin D1 (CCND1), CCND1 (gene 595)
Nature of the assay: LTEA_HepaRG_CCND1: Life Technologies and Expression Analysis (LTEA) Assay for Cyclin D1 (CCND1) using HepaRG (AID 2283451). An outline of the steps:
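Differentiated human HepaRG cells in serum-free induction medium were exposed 48 h to eight half-log concentrations up to 100 uM in 0.5% DMSO; mRNA quantified by TaqMan qRT-PCR, normalized to ACTB, GAPDH, POLR2A, fitted bidirectionally versus DMSO.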

Read-out in assay [2]: catalase (CAT), CAT (gene 847)
Nature of the assay: LTEA_HepaRG_CAT: Life Technologies and Expression Analysis (LTEA) Assay for catalase (CAT) using HepaRG (AID 2283452). The essentials:
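HepaRG cells in serum-free induction medium, 0.5% DMSO vehicle, exposed 48 h in duplicate over 8 half-log concentrations from 100 uM. CAT mRNA measured by qRT-PCR, normalized to ACTB, GAPDH, POLR2A; bidirectional fit versus DMSO.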

Read-out in assay [3]: flavin-containing dimethylaniline monooxygenases 3 (FMO3), FMO3 (gene 2328)
Nature of the assay: LTEA_HepaRG_FMO3: Life Technologies and Expression Analysis (LTEA) Assay for flavin-containing dimethylaniline monooxygenases 3 (FMO3) using HepaRG (AID 2283453). The essentials: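 HepaRG, 48 h exposure, 8-pt half-log series from 100 uM, 0.5% DMSO vehicle, duplicates; FMO3 transcript by Fluidigm TaqMan qRT-PCR, housekeeping-normalized; gain/loss fit vs DMSO.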

Read-out in assay [4]: Cytochrome P450 (CYP1A1), CYP1A1 (gene 1543)
Nature of the assay: LTEA_HepaRG_CYP1A1: Life Technologies and Expression Analysis (LTEA) Assay for Cytochrome P450 (CYP1A1) using HepaRG (AID 2283454). The essentials:
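Differentiated HepaRG cells in serum-free induction medium were exposed in duplicate for 48 h to eight half-log concentrations up to 100 uM in 0.5% DMSO. CYP1A1 mRNA was quantified by TaqMan qRT-PCR, normalized to ACTB, GAPDH and POLR2A.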

Read-out in assay [5]: CFLAR gene, CFLAR (gene 8837)
Nature of the assay: LTEA_HepaRG_CFLAR: Life Technologies and Expression Analysis (LTEA) Assay for CFLAR gene using HepaRG (AID 2283455). An outline of the steps:
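Differentiated HepaRG cells in serum-free induction medium were exposed 48 h in duplicate to eight half-log concentrations up to 100 uM in 0.5% DMSO; mRNA measured by TaqMan qRT-PCR, normalized to ACTB, GAPDH, POLR2A; bidirectional fitting versus DMSO.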

Read-out in assay [6]: Forkhead box O1 (FOXO1), FOXO1 (gene 2308)
Put plainly: LTEA_HepaRG_FOXO1: Life Technologies and Expression Analysis (LTEA) Assay for Forkhead box O1 (FOXO1) using HepaRG (AID 2283456). The essentials:
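Differentiated HepaRG cells, in serum-free induction medium with 0.5% DMSO, exposed 48 h in duplicate to 8-point half-log series from 100 uM. FOXO1 mRNA measured by TaqMan qRT-PCR, normalized to ACTB, GAPDH, POLR2A; bidirectional fit versus DMSO.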

Read-out in assay [7]: growth arrest and DNA damage 45 (GADD45A), GADD45A (gene 1647)
Put plainly: LTEA_HepaRG_GADD45A: Life Technologies and Expression Analysis (LTEA) Assay for growth arrest and DNA damage 45 (GADD45A) using HepaRG (AID 2283458). The essentials: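 Human HepaRG liver cells are treated in duplicate for 48 h with chemicals in 0.5% DMSO, highest concentration 100 uM. Expression is read by qRT-PCR and analyzed in both directions against vehicle.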

Read-out in assay [8]: Forkhead box O3 (FOXO3), FOXO3 (gene 2309)
Put plainly: LTEA_HepaRG_FOXO3: Life Technologies and Expression Analysis (LTEA) Assay for Forkhead box O3 (FOXO3) using HepaRG (AID 2283459). The essentials:
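Differentiated human HepaRG cells, 48 h post-plating, exposed in duplicate for 48 h in serum-free induction medium; 8-point half-log series from 100 uM in 0.5% DMSO. FOXO3 mRNA by TaqMan qRT-PCR, normalized to ACTB/GAPDH/POLR2A; bidirectional fit versus DMSO.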

Read-out in assay [9]: ABC Transporter (ABCB1), ABCB1 (gene 5243)
Nature of the assay: LTEA_HepaRG_ABCB1: Life Technologies and Expression Analysis (LTEA) Assay for ABC Transporter (ABCB1) using HepaRG (AID 2283460). The essentials: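 HepaRG cells exposed in duplicate for 48 h in serum-free induction medium to eight half-log concentrations up to 100 uM in 0.5% DMSO. ABCB1 mRNA quantified by qRT-PCR, normalised to ACTB, GAPDH and POLR2A; fitted bidirectionally versus DMSO.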

Read-out in assay [10]: growth arrest and DNA damage 45 (GADD45B), GADD45B (gene 4616)
Nature of the assay: LTEA_HepaRG_GADD45B: Life Technologies and Expression Analysis (LTEA) Assay for growth arrest and DNA damage 45 (GADD45B) using HepaRG (AID 2283461). The essentials:
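Differentiated HepaRG cells, plated 48 h then switched to serum-free induction medium, were exposed 48 h in duplicate to eight half-log concentrations from 100 uM in 0.5% DMSO; mRNA quantified by qRT-PCR, normalized to ACTB/GAPDH/POLR2A, bidirectional fit versus DMSO.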

Read-out in assay [11]: ABC Transporter (ABCB11), ABCB11 (gene 8647)
Nature of the assay: LTEA_HepaRG_ABCB11: Life Technologies and Expression Analysis (LTEA) Assay for ABC Transporter (ABCB11) using HepaRG (AID 2283463). The essentials: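 Differentiated human HepaRG cells in serum-free induction medium, dosed in duplicate for 48 h. Eight-point half-log series from 100 uM in 0.5% DMSO; ABCB11 mRNA by qRT-PCR, normalized to ACTB, GAPDH, POLR2A, fitted bidirectionally versus DMSO.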

Read-out in assay [12]: ABC Transporter (ABCC2), ABCC2 (gene 1244)
Put plainly: LTEA_HepaRG_ABCC2: Life Technologies and Expression Analysis (LTEA) Assay for ABC Transporter (ABCC2) using HepaRG (AID 2283464). The essentials: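 HepaRG cells were plated 48 h, switched to serum-free induction medium, then exposed in duplicate for 48 h to 8 concentrations (top 100 uM, half-log steps, 0.5% DMSO). ABCC2 mRNA was measured by qRT-PCR normalized to ACTB/GAPDH/POLR2A; bidirectional fitting versus DMSO.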

Read-out in assay [13]: Broad substrate specificity ATP-binding cassette transporter ABCG2 (Homo sapiens) (UniProt Q9UNQ0)
Nature of the assay: LTEA_HepaRG_ABCG2: Life Technologies and Expression Analysis (LTEA) Assay for ABC Transporter (ABCG2) using HepaRG (AID 2283465). An outline of the steps: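 Differentiated HepaRG cells were exposed for 48 h in serum-free induction medium to 8 half-log concentrations, top 100 uM, in 0.5% DMSO. ABCG2 mRNA was measured by qRT-PCR, normalized to ACTB, GAPDH and POLR2A, with bidirectional fitting versus DMSO.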

Read-out in assay [14]: ATP-citrate lyase (ACLY), ACLY (gene 47)
Put plainly: LTEA_HepaRG_ACLY: Life Technologies and Expression Analysis (LTEA) Assay for ATP-citrate lyase (ACLY) using HepaRG (AID 2283466). An outline of the steps:
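Differentiated HepaRG cells exposed 48 h in serum-free induction medium to eight half-log concentrations up to 100 uM in 0.5% DMSO, duplicates. Transcript measured by Fluidigm TaqMan qRT-PCR, normalized to ACTB, GAPDH, POLR2A; bidirectional fit versus DMSO.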

Read-out in assay [15]: Peroxisomal acyl-coenzyme A oxidase 1 (ACOX1) gene, ACOX1 (gene 51)
Nature of the assay: LTEA_HepaRG_ACOX1: Life Technologies and Expression Analysis (LTEA) Assay for Peroxisomal acyl-coenzyme A oxidase 1 (ACOX1) gene using HepaRG (AID 2283467). The essentials:
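HepaRG cells, plated 48 h then switched to serum-free induction medium, were exposed in duplicate for 48 h to 8-point half-log concentrations up to 100 uM in 0.5% DMSO. ACOX1 mRNA was measured by qRT-PCR, normalized to ACTB/GAPDH/POLR2A, and fitted bidirectionally versus DMSO.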

Read-out in assay [16]: Alkaline Phosphatase, Placental (ALPP) gene, ALPP (gene 250)
Nature of the assay: LTEA_HepaRG_ALPP: Life Technologies and Expression Analysis (LTEA) Assay for Alkaline Phosphatase, Placental (ALPP) gene using HepaRG (AID 2283468). The essentials: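 Differentiated human HepaRG cells were plated and cultured 48 h, then exposed in duplicate for 48 h in serum-free induction medium to eight half-log concentrations from 100 uM in 0.5% DMSO. ALPP mRNA was measured by TaqMan qRT-PCR, normalized to ACTB, GAPDH, POLR2A.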

Read-out in assay [17]: Bcl-2 (BAD) gene, BAD (gene 572)
Put plainly: LTEA_HepaRG_BAD: Life Technologies and Expression Analysis (LTEA) Assay for Bcl-2 (BAD) gene using HepaRG (AID 2283469). An outline of the steps:
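Differentiated HepaRG cells were exposed in duplicate in 0.5% DMSO for 48 h to eight-point half-log concentrations up to 100 uM. BAD mRNA was measured by Fluidigm TaqMan qRT-PCR, normalized to ACTB, GAPDH and POLR2A, and fitted bidirectionally against DMSO.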

Read-out in assay [18]: Bcl-2 (BAX) gene, BAX (gene 581)
Nature of the assay: LTEA_HepaRG_BAX: Life Technologies and Expression Analysis (LTEA) Assay for Bcl-2 (BAX) gene using HepaRG (AID 2283470). The essentials:
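Concentration-response endpoint fitted in both directions relative to 0.5% DMSO vehicle. Human HepaRG cultures receive test chemicals for 48 h at up to 100 uM; BAX mRNA is quantified by qRT-PCR against housekeeping genes.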

Read-out in assay [19]: ABC Transporter (ABCC3), ABCC3 (gene 8714)
Nature of the assay: LTEA_HepaRG_ABCC3: Life Technologies and Expression Analysis (LTEA) Assay for ABC Transporter (ABCC3) using HepaRG (AID 2283462). The essentials: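 HepaRG cells in serum-free induction medium were exposed for 48 h in duplicate to 8-point half-log concentrations topping at 100 uM in 0.5% DMSO. ABCC3 mRNA was measured by qRT-PCR normalized to ACTB, GAPDH and POLR2A, with bidirectional fitting versus DMSO.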

Broad substrate specificity ATP-binding cassette transporter ABCG2 (Homo sapiens), sequence (Q9UNQ0 whole entry, looked up): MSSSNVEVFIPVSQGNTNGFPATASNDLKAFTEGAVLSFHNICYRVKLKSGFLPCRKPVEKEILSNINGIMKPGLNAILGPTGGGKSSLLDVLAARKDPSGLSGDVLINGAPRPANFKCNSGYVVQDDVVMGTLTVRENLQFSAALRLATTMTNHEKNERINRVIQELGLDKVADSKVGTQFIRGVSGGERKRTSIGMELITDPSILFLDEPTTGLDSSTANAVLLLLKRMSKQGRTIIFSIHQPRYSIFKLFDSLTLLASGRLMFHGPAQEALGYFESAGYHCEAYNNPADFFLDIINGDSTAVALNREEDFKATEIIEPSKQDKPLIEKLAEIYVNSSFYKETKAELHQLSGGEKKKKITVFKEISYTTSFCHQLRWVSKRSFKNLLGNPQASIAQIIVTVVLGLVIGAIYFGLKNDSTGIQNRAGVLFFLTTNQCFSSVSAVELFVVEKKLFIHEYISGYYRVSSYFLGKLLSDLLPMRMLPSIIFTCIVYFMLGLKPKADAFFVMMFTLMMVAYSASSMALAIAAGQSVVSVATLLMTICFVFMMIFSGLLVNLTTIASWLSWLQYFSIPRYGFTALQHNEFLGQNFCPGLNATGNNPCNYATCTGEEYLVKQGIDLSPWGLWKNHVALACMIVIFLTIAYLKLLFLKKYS

The AC50 is the concentration at which the activity in the assay is half-maximal. In the case of `CCCCCCCCCCCCN1CCCC1=O`, the compound was called inactive in assay [1], in assay [2], in [3], in [5], in [6] and in [7]. The outcome in assay [8], in assay [9], in assay [10], in [11], in [12] and in [13] was inactive. Moreover, the compound was classed as inactive in assay [14], in [15], in [16], in assay [17] and in assay [18]. In assay [4], the AC50 was 68.2 µM (active).
In the case of `CCN(CC)CCNc1ccc(CNC=O)c2sc3ccc(OC)cc3c(=O)c12`, the AC50 is 17.5 µM (active) in assay [2]; 34.6 µM (active) in assay [3]; 4.07 µM (active) in assay [4]; 27.5 µM (active) in [5]; 13.3 µM (active) in assay [6]; 50 µM (active) in assay [8]. In addition, the AC50 is 11.4 µM (active) in assay [10]; 86.6 µM (active) in assay [19]; 11.4 µM (active) in [11]; 77.5 µM (active) in [12]; 9.65 µM (active) in assay [13]; 83.2 µM (active) in [14]. Besides, the AC50 in assay [15] is 50 µM (active). Also, the compound was classed as inactive in assay [7], in [17] and in assay [18].
As for `CCCOc1sc(C(=O)N2CCC(c3cc(CN)ccc3F)CC2)c(C)c1Br`, the result in assay [2], in assay [3], in assay [4], in [5], in assay [6] and in [7] was inactive. Moreover, the call in assay [8], in assay [10], in assay [11], in assay [12], in assay [13] and in assay [14] was inactive. In addition, the result in assay [15], in assay [16], in [17] and in assay [18] was inactive.
`CCCCCCCCOC(=O)CCCCCCCCC(=O)OCCCCCCCC`: the call in assay [2], in [3], in assay [5], in assay [6], in [7] and in assay [8] was inactive. Besides, the outcome in [10], in assay [19], in assay [11], in [12], in assay [13] and in assay [14] was inactive. For the same compound, the compound was called inactive in assay [15], in [16], in assay [17] and in assay [18]. In addition, in assay [4], the AC50 was 30.3 µM (active).
